Laboratory results published in PubChem BioAssay AID1159580 (chemical genetic matrix, 2015).
The whole screen tested about 5,500 compounds, of which about 2,000 (36%) were called active. Inconclusive results (about 18%) are left out. Cut-off read from the data, not from the text of the source: active = normalized growth mostly below about 0.91 (no sharp cut-off); inconclusive = no clear call, values can overlap the other calls; inactive = mostly above about 0.92. The list shows a part of the results.

Test: chemical genetic growth profiling, strain panel (AID 1159580);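 note: tested at 20 µM; growth read once vehicle control cultures reached saturation at 30 °C; 1 = growth at the plate median or of vehicle wells; lower values mean less growth of the strain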
Conditions: growth OD
[1] = S. cerevisiae deletion strains, locus YAL013W, strain DEP1, active compounds read low
[2] = S. cerevisiae deletion strains, locus YDR150W, strain NUM1, active compounds read low
[3] = S. cerevisiae deletion strains, locus YGR078C, strain PAC10, active compounds read low
[4] = S. cerevisiae deletion strains, locus YJR075W, strain HOC1, active compounds read low
[5] = S. cerevisiae deletion strains, locus YMR263W, strain SAP30, active compounds read low
[6] = S. cerevisiae deletion strains, locus YNL322C, strain KRE1, active compounds read low
[7] = S. cerevisiae deletion strains, locus YPL055C, strain LGE1, active compounds read low

Measured: normalized growth

CCC(=O)c1c(C)c(C)c(C)c(C)c1C
inactive: [1] 0.985 | S. cerevisiae deletion strains, locus YBR229C, strain ROT2, active compounds read low 0.992 | S. cerevisiae deletion strains, locus YCL061C, strain MRC1, active compounds read low 0.988 | S. cerevisiae deletion strains, locus YDL101C, strain DUN1, active compounds read low 0.99 | S. cerevisiae deletion strains, locus YDL134C, strain PPH21, active compounds read low 0.984 | [2] 1.01 | S. cerevisiae deletion strains, locus YEL061C, strain CIN8, active compounds read low 0.975 | [3] 1 | S. cerevisiae deletion strains, locus YHR030C, strain SLT2, active compounds read low 0.95 | S. cerevisiae deletion strains, locus YHR087W, strain rtc3, active compounds read low 0.959 | S. cerevisiae deletion strains, locus YJL187C, strain SWE1, active compounds read low 0.995 | S. cerevisiae deletion strains, locus YJR043C, strain POL32, active compounds read low 0.983 | [4] 0.948 | S. cerevisiae deletion strains, locus YKL190W, strain CNB1, active compounds read low 0.983 | S. cerevisiae deletion strains, locus YLR039C, strain RIC1, active compounds read low 1.1 | S. cerevisiae deletion strains, locus YLR058C, strain SHM2 (second series), active compounds read low 0.967 | S. cerevisiae deletion strains, locus YLR085C, strain ARP6, active compounds read low 1.01 | S. cerevisiae deletion strains, locus YLR262C, strain YPT6, active compounds read low 1.06 | S. cerevisiae deletion strains, locus YML094W, strain GIM5, active compounds read low 0.977 | S. cerevisiae deletion strains, locus YMR219W, strain ESC1, active compounds read low 0.986 | [5] 0.977 | S. cerevisiae deletion strains, locus YNL153C, strain GIM3, active compounds read low 0.982 | S. cerevisiae deletion strains, locus YNL298W, strain CLA4 (second series), active compounds read low 0.966 | [6] 0.997 | S. cerevisiae deletion strains, locus YNR030W, strain Alg12, active compounds read low 0.954 | S. cerevisiae deletion strains, locus YOL006C, strain TOP1, active compounds read low 1.01 | [7] 0.971 | S. cerevisiae deletion strains, locus YPL241C, strain CIN2, active compounds read low 0.986 | S. cerevisiae deletion strains, locus YPR135W, strain CTF4, active compounds read low 0.976 | S. cerevisiae strains, strain wild type, active compounds read low 0.988

CNC(=O)[C@H]1O[C@@H](n2cnc3c(NCc4ccc(I)cc4)nc(Cl)nc32)[C@H](O)[C@@H]1O
inactive: [1] 0.986 | S. cerevisiae deletion strains, locus YAL040C, strain CLN3, active compounds read low 0.939 | S. cerevisiae deletion strains, locus YCL061C, strain MRC1 (second series), active compounds read low 0.996 | [2] 1 | S. cerevisiae deletion strains, locus YDR363W, strain ESC2, active compounds read low 0.944 | S. cerevisiae deletion strains, locus YER002W, strain NOP16, active compounds read low 0.97 | [3] 0.99 | [4] 0.999 | [5] 0.995 | S. cerevisiae deletion strains, locus YMR307W, strain GAS1, active compounds read low 1 | S. cerevisiae deletion strains, locus YNL128W, strain TEP1, active compounds read low 0.981 | S. cerevisiae deletion strains, locus YNL175C, strain NOP13, active compounds read low 0.962 | S. cerevisiae deletion strains, locus YNL197C, strain WHI3, active compounds read low 0.98 | S. cerevisiae deletion strains, locus YNL224C, strain SQS1, active compounds read low 0.997 | [6] 0.972 | S. cerevisiae deletion strains, locus YOR083W, strain WHI5 (second series), active compounds read low 0.918 | [7] 0.937
